Screening data from PubChem BioAssay.
BL2 CD40 inh: CD40 pathway inhibition in BL2 cells. BL2 NF-kB luciferase reporter, CD40L-induced, 4 h. inhibition, % at 10 µM. AID 1053188. actives 0.94% (n = 83,000);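 active = mean inhibition of at least 50% with a set share of replicates also reaching that level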;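 also: 0% = neutral control wells and 100% = IKK inhibitor VII at 50 µM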
Starred values were filed as active, the others as inactive; [ ] = another dose, or the depositor's remark. This is one part of a sample in which hits are shown more often than they occur.

SMILES	BL2 CD40 inh
COc1ccc(S(=O)(=O)N(C)C[C@H]2OCCCC[C@H](C)Oc3ccc(NC(=O)Nc4ccc(F)cc4)cc3C(=O)N([C@H](C)CO)C[C@@H]2C)cc1	4.0
C[C@@H]1CN([C@H](C)CO)C(=O)Cc2cc(NS(C)(=O)=O)ccc2O[C@@H]1CN(C)Cc1ccc(C(=O)O)cc1	-1.3
O=C(C[C@H]1C[C@H]2c3cc(NC(=O)Cc4ccncc4)ccc3O[C@H]2[C@@H](CO)O1)NCc1cc(F)ccc1F	-14.5[25 µM]
COc1cccc(-c2ccc3c(c2)[C@@H]2[C@@H](CCN2S(=O)(=O)C2=NC(C)C=N2)[C@H](CO)N3C)c1 (some centres undefined)	-8.2[25 µM]
COc1ccc(C(=O)NCC2CCCN2S(=O)(=O)c2ccccc2)cc1OC (centres undefined)	3.4
O=C1C(F)=CC(COC(c2ccccc2)(c2ccccc2)c2ccccc2)OC1n1cc(F)c(=O)[nH]c1=O (centres undefined)	100.7*
CC(C)(C)S(=O)N1Cc2cc(C(=O)NCc3ccc4c(c3)OCO4)nc(-c3cccc(-c4cccc(F)c4)c3)c2[C@@H]1CCO (some centres undefined)	5.9[25 µM]
C[C@@H]1CCCCO[C@@H](CN(C)Cc2ccc(C(F)(F)F)cc2)[C@@H](C)CN([C@@H](C)CO)C(=O)c2cc(NC(=O)Nc3cccc4ccccc34)ccc2O1	16.3[25 µM]
N#C[C@H]1[C@H](c2ccc(C#CC3CCCCC3)cc2)[C@@H](CO)N1C(=O)Nc1ccc(F)cc1	63.4*[25 µM]
COc1cccc(-c2ccc3c(c2)[C@@H]2[C@@H](CCN2S(=O)(=O)c2ccccc2F)[C@H](CO)N3C)c1	5.8[25 µM]
CCOC(=O)C1CCN(C(=O)c2cccnc2)CC1	5.8
N#C[C@H]1[C@H](c2ccc(-c3cccc(F)c3)cc2)[C@H](CO)N1C(=O)NC1CCCC1	52.0*[25 µM]
c1ccc2c(-c3nc4ccccc4[nH]3)cccc2c1	-2.5
O=C(C[C@@H]1C[C@@H]2c3cc(NC(=O)C4CCOCC4)ccc3O[C@@H]2[C@H](CO)O1)NCc1ccc(Oc2ccccc2)cc1	3.9[25 µM]
COc1ccc2c3c([nH]c2c1)[C@H](CO)N(Cc1ccc(F)cc1)CC31CN(C)C1	-7.7[25 µM]
O=C(NCC[C@H]1CC[C@H](NS(=O)(=O)c2ccc(F)cc2)[C@@H](CO)O1)Nc1ccc(Cl)cc1	-10.2
C[C@@H](NC(=O)C[C@@H]1C[C@@H]2c3cc(NC(=O)c4ccc5c(c4)OCO5)ccc3O[C@@H]2[C@H](CO)O1)c1ccccc1	-8.7[25 µM]
C[C@H]1CN(C)C(=O)c2cccnc2O[C@H]1CN(C)S(C)(=O)=O	-1.2
O=C(C[C@H]1C[C@@H]2c3cc(NC(=O)Nc4ccccc4F)ccc3O[C@@H]2[C@H](CO)O1)NCCc1ccccc1	-7.0[25 µM]
CC(=NNc1nc2ccccc2s1)c1ncccn1	-13.0
COc1ccc(S(=O)(=O)N(C)C[C@@H]2Oc3ccc(NC(=O)Nc4ccc(C(F)(F)F)cc4)cc3C(=O)N([C@@H](C)CO)C[C@@H]2C)cc1	77.3*[25 µM]
CCCNC(=O)N1[C@H](C#N)[C@@H](c2ccc(-c3ccccc3F)cc2)[C@@H]1CO	2.3[25 µM]
Cc1nc(N2[C@@H](C#N)[C@@H](c3ccccc3)[C@@H]2CO)sc1C	5.4[25 µM]
CS(=O)(=O)N1[C@H](C#N)[C@@H](c2ccc(C#Cc3cccc(F)c3)cc2)[C@H]1CO	-18.0[25 µM]
c1ccc(-c2nc(NCCCn3ccnc3)c3ccccc3n2)cc1	18.3
SMILES	BL2 CD40 inh
O=C(C[C@@H]1CC[C@@H]2[C@H](COC[C@@H](O)CN2C(=O)Nc2ccccc2)O1)NCc1ccccc1F	0.7[25 µM]
CC1CC(C)(C)Nc2ccc(N=O)cc21 (centres undefined)	23.3
COc1cc(OC)cc(C(=O)OCC(=O)c2cc(C)n(CC3CCCO3)c2C)c1 (centres undefined)	-26.8
CNC[C@@H]1Oc2c(NC(C)=O)cccc2C(=O)N(C)C[C@H]1C	4.8
c1ccc(CCNc2nc(-c3ccccn3)nc3ccccc23)cc1	43.5*
c1ccc2c(N3CCCC3)nc(-c3ccncc3)nc2c1	19.0
COc1cccc(CN(C)C(=O)C23CC4CC(CC(NC(C)=O)(C4)C2)C3)c1OC	5.4
O=C(CN1C(=O)NC(c2ccccc2)(c2ccccc2)C1=O)Nc1cccnc1Cl	5.7
COc1ccccc1C(=O)N1C[C@H]2[C@@H](c3ccccc31)[C@H](CO)N2C(=O)C1CCOCC1	10.9[25 µM]
CCCCC(CC)C(=O)Nc1ncc([N+](=O)[O-])s1 (centres undefined)	8.2
O=C(NC1CCC1)[C@@H]1[C@@H](CO)[C@@H]2Cn3c(ccc(-c4ccccc4)c3=O)[C@H]1N2	4.5[25 µM]
O=C(c1ccc(Cl)c(Cl)c1)N1CCC(O)(CN2CCOCC2)CC1	6.2
CN1c2ccc(-c3cccc(F)c3)cc2[C@H]2[C@H](CCN2C(=O)C2CCCC2)[C@H]1CO	54.0*
NC(=S)NN=Cc1c[nH]c2nccnc12	66.7*
CC1(C)[C@H]2CC[C@]1(C)[C@@H](OC(=O)C[N+]1(C)CCOCC1)C2	-0.3
O=C(Cc1ccncc1)Nc1ccc2c(c1)[C@H]1C[C@@H](CC(=O)NC3CCCC3)O[C@H](CO)[C@H]1O2	-2.1
CCc1cnc(N2[C@H](C#N)[C@H](c3ccc(C#CCC4CCCC4)cc3)[C@@H]2CO)s1	56.2*[25 µM]
COC(=O)C[C@H]1CC[C@@H]2[C@@H](COc3ccc(NS(=O)(=O)c4ccc(C)cc4)cc3C(=O)N2C)O1	-10.9[25 µM]
CN(C)C(=O)c1ccc(-c2cccc(-c3nc(C(=O)NC4CCC4)cc4c3[C@H](CCO)N([S@@](=O)C(C)(C)C)C4)c2)cc1	11.5
O=C(c1ccccc1)c1ccc(C(=O)N2CCCC(C(F)(F)F)C2)cc1 (centres undefined)	-2.3
COc1cccc(-c2ccc3n(c2=O)C[C@H]2[C@H](CO)[C@@H](C(=O)N(C)C)N(C(=O)C4CCCC4)[C@@H]32)c1	-0.4
CNS(=O)(=O)c1ccc(C)cc1	5.8
COc1ccc(NC(=O)N(C)C[C@H]2OCc3ccccc3-c3ccccc3C(=O)N([C@@H](C)CO)C[C@@H]2C)cc1	-13.4
O=C(OC1CCOC1=O)c1ccccc1C(=O)c1ccc(Cl)c([N+](=O)[O-])c1 (centres undefined)	78.0*
C[C@H]1CN([C@@H](C)CO)C(=O)c2cccc(NS(=O)(=O)c3ccc(Cl)cc3)c2O[C@@H]1CN(C)Cc1ccc(C(=O)Nc2ccccc2N)cc1	-55.2[25 µM]
SMILES	BL2 CD40 inh
c1cc2c(cc1C1=Nn3c(nnc3C3CCCCC3)SC1)OCO2	8.5
Cc1cc(C(=O)N2CCN(c3ncccn3)CC2)c(C)o1	-5.7
COc1ccc(-c2ccc(C3[C@@H]4CN(Cc5cccc(OC)c5)C[C@H]3N4)cc2)cc1 (some centres undefined)	2.8
O=C(COC(=O)c1ccccc1C(=O)c1ccc(Cl)c([N+](=O)[O-])c1)NC1CC1	97.5*
CN1c2ccc(-c3cccc(F)c3)cc2[C@@H]2[C@@H](CCN2C(=O)C2CC2)[C@@H]1CO	19.5
COCC(=O)N1[C@H](C#N)[C@H](c2ccc(C#Cc3ccccc3F)cc2)[C@@H]1CO	-40.3[25 µM]
N#C[C@@H]1[C@H](c2ccc(C#CC3CCCC3)cc2)[C@H](CO)N1C(=O)c1cccc(F)c1	-15.5
CCCC(=O)Nc1ccc(Br)c(Cl)c1	8.7
O=C(/C=C/c1ccc([N+](=O)[O-])cc1)Nc1ncc([N+](=O)[O-])s1	91.9*
COc1ccc2c3c(n(C)c2c1)[C@@H](CO)N(C(=O)Nc1ccc(F)cc1)CC31CCN(C(=O)Nc2c(C)noc2C)CC1	17.7[25 µM]
c1ccc(-c2nnc(-c3ccccn3)nn2)nc1	49.2*
